Experimental data: paper PMC12431657, “Discovery and mechanistic insights of dibenzoylmethane as a broad spectrum inhibitor of coronavirus” (PLOS Pathogens, 2025)
Structures can show the parent of a compound that is named as a salt. Where two headings read alike, the source gives them in different places. Out of some 3,300 compounds screened, about 95 (3%) showed an effect of 50% or more. The sample as a whole holds a higher share of strong results than the screen did.

Test system: HCoV-229E
Parameters: species or system Huh-7; HTS, protection from HCoV-229E induced cell death, luminescent cell viability (CellCounting-Lite 2.0), inhibition rate
Details: 24 h post infection, 1 h compound pre-incubation, 10 µM, inhibitor

Row | Structure (SMILES) | 229E Inhibition rate [%] | 229E Inhibition rate (229E Inhibition rate, 24 h) [%]
1 | O=C(N[C@H](COC(=O)[C@H](Cc1ccccc1)NC(=O)c1ccccc1)Cc1ccccc1)c1ccccc1 [Asperphenamate] | 18 | –
2 | CCCCCCCC/C=C\CCCCCCCC(=O)O [Oleic acid] | – | 9.2
3 | CCCCC/C=C\C/C=C\CCCCCCCC(=O)NCc1ccccc1 [N-Benzyllinoleamide] | 24.5 | –
4 | CCCCCCCCCCCCCCCCCC(=O)NCc1ccccc1 [N-Benzyloctadecanamide] | 46.3 | –
5 | CCCCCCCCCCC/C=C\CCCCC(=O)O [Petroselinic acid] | 0 | –
6 | CCCCCCCC/C=C\CCCCCCCC(=O)NCc1ccccc1 [N-Benzyloleamide] | 52.8 | –
7 | CCCCCC/C=C\CCCC(=O)O [cis-5-Dodecenoic acid] | 63.5 | –
8 | Nc1nc(=O)n([C@H]2C[C@H](O)[C@@H](CO)O2)cc1CO [5-Hydroxymethyl-2’-deoxycytidine] | 0 | –
9 | OC[C@H]1OC(O)[C@H](O)[C@H](O)[C@@H]1O (stereo partly drawn) [D-Allose] | 0 | –
10 | C=C(C)[C@@H]1CC[C@]2(COC(C)=O)CC[C@]3(C)[C@H](CC[C@@H]4[C@@]5(C)CC[C@H](OC(C)=O)C(C)(C)[C@@H]5CC[C@]43C)[C@@H]12 [Betulin diacetate] | 4.9 | –
11 | O=c1ccc2cc3ccoc3c(O)c2o1 [Xanthotoxol] | 35.1 | –
12 | CC(C)=CC[C@H](OC(=O)C=C(C)C)C1=CC(=O)c2c(O)ccc(O)c2C1=O [β,β-Dimethylacrylalkannin] | 17.4 | –
13 | CC(=O)O[C@@H](CC=C(C)C)C1=CC(=O)c2c(O)ccc(O)c2C1=O [Acetylalkannin] | 10.1 | –
14 | CC(C)=CC[C@@H](OC(=O)C=C(C)C)C1=CC(=O)c2c(O)ccc(O)c2C1=O [β,β-Dimethylacrylshikonin] | 50.2 | –
15 | C[n+]1cccc(C(=O)[O-])c1 [Trigonelline] | – | 7.5
16 | O=c1cc(-c2ccccc2)oc2cc(O[C@@H]3O[C@H](CO)[C@@H](O)[C@H](O)[C@H]3O)c(O)c(O)c12 [Oroxin A] | 34.7 | –
17 | CC(=O)c1ccc[nH]1 [2-Acetylpyrrole] | 51.6 | –
18 | CC(=O)c1ccccc1 [Acetophenone] | 31.9 | –
19 | O=C(O)c1ccc[nH]1 [Pyrrole-2-carboxylic acid] | 6.8 | –

Row | Structure (SMILES) | 229E Inhibition rate [%] | 229E Inhibition rate (229E Inhibition rate, 24 h) [%]
20 | CCCCCCCCC1=C(CCCCCCCC(=O)O)C1 [Sterculic acid] | 20 | –
21 | CC(=O)NCCCCCN [N-(5-Aminopentyl)acetamide] | 61.9 | –
22 | CC(=O)NCCCCNCCCN [N8-Acetylspermidine dihydrochloride] | 37.4 | –
23 | CC(=O)NCCCCN [N-Acetylputrescine hydrochloride] | 17.4 | –
24 | C[C@@]1(C(=O)O)CC[C@]2(C)CC[C@]3(C)C4=CC(=O)c5c(cc(O)c(O)c5C=O)[C@]4(C)CC[C@@]3(C)[C@@H]2C1 [Demethylzeylasteral] | 6.3 | –
25 | CCCCCCC/C=C/C(=O)CCc1ccc(O)c(OC)c1 [[8]-Shogaol] | 39.3 | –
26 | C/C=C1/CN2[C@H]3Cc4c([nH]c5ccccc45)[C@]2(O)C[C@@H]1[C@@]3(CO)C(=O)OC [16-Epivoacarpine] | 7.1 | –
27 | C/C=C1/CN2CCc3c([nH]c4ccccc34)[C@@H]2C[C@@H]1/C(=C/OC)C(=O)OC [Geissoschizine methyl ether] | 0 | –
28 | C/C=C1/CN2[C@@H]3C[C@@]45c6ccccc6N[C@]4(O3)[C@@H]2C[C@@H]1[C@H]5C(=O)OC [Picrinine] | 51.7 | –
29 | O=C(O)CNC(=O)/C=C/c1ccccc1 [Cinnamoylglycine] | 41.7 | –
30 | O=C(O)C[C@@](O)(C(=O)O)[C@H](O)C(=O)O [(-)-Hydroxycitric acid] | 12.3 | –
31 | CC(C)=C/C=C1\O[C@@H]2CC(C)=CC(=O)[C@@H]2[C@]1(C)O [Bisabolangelone] | 30 | –
32 | O=Cc1ccc(O)cc1 [p-Hydroxybenzaldehyde] | 10.9 | –
33 | CC(C)=CCC[C@@](C)(O)[C@H]1CC[C@]2(C)[C@@H]1[C@H](O)C[C@@H]1[C@@]3(C)CC[C@H](O)C(C)(C)[C@@H]3[C@@H](O[C@@H]3O[C@H](CO)[C@@H](O)[C@H](O)[C@H]3O[C@@H]3O[C@@H](C)[C@H](O)[C@@H](O)[C@H]3O)C[C@]12C [20(R)-Ginsenoside Rg2] | 5.2 | –
34 | CC(C)=CCC[C@](C)(O)[C@H]1CC[C@]2(C)[C@@H]1[C@H](O)C[C@@H]1[C@@]3(C)CC[C@H](O)C(C)(C)[C@@H]3[C@@H](O[C@@H]3O[C@H](CO)[C@@H](O)[C@H](O)[C@H]3O[C@@H]3O[C@H](CO)[C@@H](O)[C@H](O)[C@H]3O)C[C@]12C [Ginsenoside Rf] | 28.3 | –
35 | CC(C)=CCC[C@](C)(O[C@@H]1O[C@H](CO)[C@@H](O)[C@H](O)[C@H]1O)[C@H]1CC[C@]2(C)[C@@H]1[C@H](O)C[C@@H]1[C@@]3(C)C[C@@H](O)[C@H](O[C@@H]4O[C@H](CO)[C@@H](O)[C@H](O)[C@H]4O[C@@H]4O[C@H](CO)[C@@H](O)[C@H](O)[C@H]4O)C(C)(C)[C@@H]3CC[C@]12C [Gypenoside XLVI] | 10.6 | –
36 | CC(C)=CCC[C@](C)(O)[C@H]1CC[C@]2(C)[C@@H]1[C@H](O)C[C@@H]1[C@@]3(C)C[C@@H](O)[C@H](O[C@@H]4O[C@H](CO)[C@@H](O)[C@H](O)[C@H]4O[C@@H]4O[C@H](CO)[C@@H](O)[C@H](O)[C@H]4O)C(C)(C)[C@@H]3CC[C@]12C [Gypenoside L] | 61.5 | –
37 | CC(C)=CCC[C@@](C)(O)[C@H]1CC[C@]2(C)[C@@H]1[C@H](O)C[C@@H]1[C@@]3(C)C[C@@H](O)[C@H](O[C@@H]4O[C@H](CO)[C@@H](O)[C@H](O)[C@H]4O[C@@H]4O[C@H](CO)[C@@H](O)[C@H](O)[C@H]4O)C(C)(C)[C@@H]3CC[C@]12C [Gypenoside LI] | 0 | –
38 | CC(C)=CCC[C@](C)(O)[C@H]1CC[C@]2(C)[C@@H]1[C@H](O)C[C@@H]1[C@@]3(C)CC[C@H](O)C(C)(C)[C@@H]3[C@@H](O[C@@H]3O[C@H](CO)[C@@H](O)[C@H](O)[C@H]3O[C@@H]3O[C@@H](C)[C@H](O)[C@@H](O)[C@H]3O)C[C@]12C [Ginsenoside Rg2] | 54.2 | –

Row | Structure (SMILES) | 229E Inhibition rate [%] | 229E Inhibition rate (229E Inhibition rate, 24 h) [%]
39 | COc1ccc([C@H]2OC[C@H]3[C@@H]2CO[C@H]3c2ccc(O[C@@H]3O[C@H](CO)[C@@H](O)[C@H](O)[C@H]3O)c(OC)c2)cc1OC [Phillyrin] | 0 | –
40 | COc1cc([C@@H]2[C@H]3CO[C@@]4(O)C(=O)[C@@H]2C=C([C@H]2Oc5cc(O)cc(O)c5C(=O)[C@@H]2O)[C@@H]34)ccc1O [Silydianin] | 51.4 | –
41 | COc1cc(C2Oc3cc([C@H]4Oc5cc(O)cc(O)c5C(=O)[C@@H]4O)ccc3OC2CO)ccc1O (stereo partly drawn) [Silybin] | 13 | –
42 | COc1cc(C2Oc3ccc([C@H]4Oc5cc(O)cc(O)c5C(=O)[C@@H]4O)cc3OC2CO)ccc1O (stereo partly drawn) [Isosilybin] | 0 | –
43 | COc1cc(O[C@@H]2O[C@H](CO[C@@H]3O[C@H](CO)[C@@H](O)[C@H](O)[C@H]3O)[C@@H](O)[C@H](O)[C@H]2O)c2c(O)c3c(=O)cc(C)oc3cc2c1 [Rubrofusarin gentiobioside] | 20.7 | –
44 | COc1cccc(CCC(=O)O)c1 [3-(3-Methoxyphenyl)propionic acid] | 21.4 | –
45 | O=CC[C@H](O)[C@H](O)CO [Thyminose] | 3.9 | –
46 | C=C[C@H]1[C@H](O[C@@H]2O[C@H](CO)[C@@H](O)[C@H](O)[C@H]2O)OC=C(C(=O)OC)[C@H]1CC(=O)O [Secoxyloganin] | 44.3 | –
47 | CC(C)CCC[C@@H](C)[C@H]1CC[C@H]2[C@@H]3CC=C4C[C@@H](O)CC[C@]4(C)[C@H]3CC[C@]12C [Cholesterol] | 13.1 | –
48 | C[C@H](CCCC(C)(C)O)[C@H]1CC[C@H]2[C@@H]3CC=C4C[C@@H](O)CC[C@]4(C)[C@H]3CC[C@]12C [25-Hydroxycholesterol] | 3.1 | –
49 | CC(C)CCC[C@](C)(O)[C@H]1CC[C@H]2[C@@H]3CC=C4C[C@@H](O)CC[C@]4(C)[C@H]3CC[C@@]21C [20(S)-Hydroxycholesterol] | 57 | –
50 | Nc1ncnc(N[C@@H]2O[C@H](CO)[C@@H](O)[C@H]2O)c1[N+](=O)[O-] [Clitocine] | 17.5 | –
51 | CC(C)=CCc1c(O[C@@H]2O[C@H](CO)[C@@H](O)[C@H](O)[C@H]2O)cc(O)c2c(=O)c(O[C@@H]3O[C@@H](C)[C@H](O)[C@@H](O)[C@H]3O)c(-c3ccc(O)cc3)oc12 [Epimedoside A] | 15.1 | –
52 | COc1cc2c(cc1OC)[C@@H](Cc1ccc(O)c(Oc3cc4c(cc3OC)CCN(C)[C@@H]4Cc3ccc(O)cc3)c1)N(C)CC2 [Liensinine] | – | 44.3
53 | COc1cc2c(cc1OC)[C@@H](Cc1ccc(O)c(Oc3cc4c(cc3OC)CCN(C)[C@@H]4Cc3ccc(O)cc3)c1)N(C)CC2 [Liensinine (Diperchlorate)] | – | 57.2
54 | COc1cc2c(cc1OC)[C@@H](Cc1ccc(O)c(Oc3cc4c(cc3OC)CCN(C)[C@@H]4Cc3ccc(O)cc3)c1)N(C)CC2 [Liensinine (perchlorate)] | – | 8.8
55 | CC[C@]1(O)C[C@@H]2CN(CCc3c([nH]c4ccccc34)[C@@](C(=O)OC)(c3cc4c(cc3OC)N(C)[C@H]3[C@@](O)(C(=O)OC)[C@H](OC(C)=O)[C@]5(CC)C=CCN6CC[C@]43[C@@H]65)C2)C1 [Vinblastine (sulfate)] | 30.6 | –
56 | CCC1=C[C@@H]2CN3CCc4c([nH]c5ccccc45)[C@@](C(=O)OC)(C2)[C@@H]13 [Catharanthine] | 54.2 | –
57 | CC[C@H]1C[C@@H]2CN3CCc4c([nH]c5ccccc45)[C@](C(=O)OC)(C2)[C@H]13 [Coronaridine] | 41.8 | –
